Assays:
Assay in all cases: DAPPL (digital affinity profiling via proximity ligation, sequencing); 10 mM Tris-HCl pH 7.5, 50 mM NaCl, 1 mM DTT, 4% glycerol, room temperature, 30 min; GST-TFs on glutathione beads, 16-mer random dsDNA library, 0.1% formaldehyde crosslink after washing; high values mean tight binding
FEV = biological target: T1, FEV (Homo sapiens, UniProt Q99581 1-238); settings: protein: recombinant; tags: N-terminal GST; dsDNA, one strand shown
T1 sequence: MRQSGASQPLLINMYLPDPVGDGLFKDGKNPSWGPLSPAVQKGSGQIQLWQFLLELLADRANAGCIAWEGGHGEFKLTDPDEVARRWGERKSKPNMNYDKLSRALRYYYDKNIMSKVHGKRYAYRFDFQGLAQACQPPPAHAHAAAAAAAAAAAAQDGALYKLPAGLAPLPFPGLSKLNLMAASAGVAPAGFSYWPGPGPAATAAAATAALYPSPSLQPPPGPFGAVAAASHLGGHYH
Procedure, shortened: (§1)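 In yeast, human transcription factors were expressed with a GST fusion, then pulled down on glutathione beads and given DNA barcodes. Pooled with a tag-only sample, they were exposed to 200 nmole of a 16-mer random double-stranded DNA library (Tris/NaCl/DTT/glycerol buffer, room temperature, 30 min), washed, crosslinked with 0.1% formaldehyde, proximity-ligated using BsaI/T4 ligase for 1 h at 37 °C, PCR-amplified and read on an Illumina NextSeq500. Each hexamer's frequency of reads for a factor, divided by the matching frequency for the tag-only sample, gives the binding signal.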

ETV5 = ETV5 (Homo sapiens, UniProt P41161 1-510); settings: protein: recombinant; tags: N-terminal GST; dsDNA, one strand shown
ETV5, sequence (P41161 whole entry): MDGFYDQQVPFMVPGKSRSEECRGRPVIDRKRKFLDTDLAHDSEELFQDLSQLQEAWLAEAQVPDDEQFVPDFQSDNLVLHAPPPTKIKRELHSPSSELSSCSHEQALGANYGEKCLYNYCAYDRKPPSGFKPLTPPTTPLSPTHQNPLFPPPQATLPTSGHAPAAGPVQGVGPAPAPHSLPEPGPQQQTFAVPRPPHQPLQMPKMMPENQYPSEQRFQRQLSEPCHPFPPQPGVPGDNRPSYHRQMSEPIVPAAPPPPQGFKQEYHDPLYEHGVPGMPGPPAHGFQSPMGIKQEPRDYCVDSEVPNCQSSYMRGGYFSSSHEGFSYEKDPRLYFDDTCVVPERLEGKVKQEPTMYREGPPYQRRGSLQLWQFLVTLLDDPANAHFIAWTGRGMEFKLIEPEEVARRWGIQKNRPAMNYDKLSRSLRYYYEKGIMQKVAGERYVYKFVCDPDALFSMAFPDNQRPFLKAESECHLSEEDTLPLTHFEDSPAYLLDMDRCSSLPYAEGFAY
Procedure, shortened: as §1

HSF1 = HSF1 (Homo sapiens, UniProt Q00613 1-529); settings: protein: recombinant; tags: N-terminal GST; chain copies: 3; dsDNA, one strand shown
HSF1, sequence (Q00613 whole entry): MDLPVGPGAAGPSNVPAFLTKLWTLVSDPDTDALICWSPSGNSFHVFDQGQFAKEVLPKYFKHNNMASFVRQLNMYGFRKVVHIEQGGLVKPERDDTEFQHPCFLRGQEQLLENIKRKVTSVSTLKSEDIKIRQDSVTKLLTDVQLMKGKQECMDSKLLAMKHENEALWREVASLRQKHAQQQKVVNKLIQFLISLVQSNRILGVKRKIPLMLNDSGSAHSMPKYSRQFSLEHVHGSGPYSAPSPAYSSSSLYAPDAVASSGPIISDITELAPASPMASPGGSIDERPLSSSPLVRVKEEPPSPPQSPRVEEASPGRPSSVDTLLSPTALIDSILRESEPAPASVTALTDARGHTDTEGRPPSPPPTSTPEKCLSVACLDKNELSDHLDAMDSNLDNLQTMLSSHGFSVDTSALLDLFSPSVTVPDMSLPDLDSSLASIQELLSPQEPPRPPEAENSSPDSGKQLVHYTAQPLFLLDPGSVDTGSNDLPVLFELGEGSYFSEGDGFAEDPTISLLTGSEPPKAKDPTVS
Procedure, shortened: as §1

SPIC = biological target: T2, SPIC (Homo sapiens, UniProt Q8N5J4 1-248); settings: protein: recombinant; tags: N-terminal GST; dsDNA, one strand shown
T2 sequence: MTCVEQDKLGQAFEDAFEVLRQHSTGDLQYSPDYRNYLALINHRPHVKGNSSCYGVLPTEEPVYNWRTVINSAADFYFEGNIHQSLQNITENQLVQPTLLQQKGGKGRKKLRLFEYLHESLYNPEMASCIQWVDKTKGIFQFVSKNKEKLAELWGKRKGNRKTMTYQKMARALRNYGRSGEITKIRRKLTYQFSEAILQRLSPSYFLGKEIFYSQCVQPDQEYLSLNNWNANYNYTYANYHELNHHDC
Procedure, shortened: as §1

ELF4 = ELF4 (Homo sapiens, UniProt Q99607 1-663); settings: protein: recombinant; tags: N-terminal GST; dsDNA, one strand shown
ELF4, sequence (Q99607 whole entry): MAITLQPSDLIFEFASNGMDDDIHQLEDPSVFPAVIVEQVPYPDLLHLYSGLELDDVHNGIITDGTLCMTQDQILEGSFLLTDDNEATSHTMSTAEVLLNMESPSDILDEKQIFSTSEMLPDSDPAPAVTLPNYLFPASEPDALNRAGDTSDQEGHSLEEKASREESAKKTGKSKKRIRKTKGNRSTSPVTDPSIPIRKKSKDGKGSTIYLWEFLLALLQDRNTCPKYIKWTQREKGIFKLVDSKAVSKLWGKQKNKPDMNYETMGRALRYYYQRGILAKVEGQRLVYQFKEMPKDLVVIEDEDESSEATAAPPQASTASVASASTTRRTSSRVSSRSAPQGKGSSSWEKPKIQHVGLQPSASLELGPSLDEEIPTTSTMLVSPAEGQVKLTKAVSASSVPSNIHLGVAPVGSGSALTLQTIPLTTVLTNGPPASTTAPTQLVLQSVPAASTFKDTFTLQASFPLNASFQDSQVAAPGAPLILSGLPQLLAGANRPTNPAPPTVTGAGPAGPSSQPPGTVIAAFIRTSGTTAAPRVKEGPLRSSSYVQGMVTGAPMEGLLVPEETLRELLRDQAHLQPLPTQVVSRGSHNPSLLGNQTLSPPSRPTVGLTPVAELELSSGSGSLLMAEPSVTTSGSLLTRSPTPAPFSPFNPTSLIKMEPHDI
Procedure, shortened: as §1

ELK4 = biological target: T3, ELK4 (Homo sapiens, UniProt P28324-2 1-405); settings: protein: recombinant; tags: N-terminal GST; dsDNA, one strand shown
T3 sequence: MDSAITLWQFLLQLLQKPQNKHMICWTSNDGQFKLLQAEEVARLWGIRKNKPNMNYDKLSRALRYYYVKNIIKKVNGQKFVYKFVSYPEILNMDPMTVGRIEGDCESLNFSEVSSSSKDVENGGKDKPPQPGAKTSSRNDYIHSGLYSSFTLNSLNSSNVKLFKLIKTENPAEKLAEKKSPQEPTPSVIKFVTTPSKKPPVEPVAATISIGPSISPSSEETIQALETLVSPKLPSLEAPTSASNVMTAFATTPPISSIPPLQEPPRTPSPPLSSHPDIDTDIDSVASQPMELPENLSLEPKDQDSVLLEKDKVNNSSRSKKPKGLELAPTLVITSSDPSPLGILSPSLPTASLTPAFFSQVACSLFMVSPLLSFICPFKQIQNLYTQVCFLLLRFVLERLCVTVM
Procedure, shortened: as §1

ETV2 = biological target: T4, ETV2 (Homo sapiens, UniProt O00321 1-342); settings: protein: recombinant; tags: N-terminal GST; dsDNA, one strand shown
T4 sequence: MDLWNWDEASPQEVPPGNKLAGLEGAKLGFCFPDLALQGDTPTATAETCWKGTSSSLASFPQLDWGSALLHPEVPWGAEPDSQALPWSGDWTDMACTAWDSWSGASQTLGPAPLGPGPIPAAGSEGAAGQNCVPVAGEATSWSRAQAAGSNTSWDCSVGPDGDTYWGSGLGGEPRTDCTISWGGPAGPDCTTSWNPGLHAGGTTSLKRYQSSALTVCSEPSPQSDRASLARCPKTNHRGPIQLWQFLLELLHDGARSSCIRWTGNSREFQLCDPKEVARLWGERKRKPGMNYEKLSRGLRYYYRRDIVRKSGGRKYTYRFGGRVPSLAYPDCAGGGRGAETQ
Procedure, shortened: as §1

ELF3 = biological target: T5, ELF3 (Homo sapiens, UniProt P78545 1-371); settings: protein: recombinant; tags: N-terminal GST; dsDNA, one strand shown
T5 sequence: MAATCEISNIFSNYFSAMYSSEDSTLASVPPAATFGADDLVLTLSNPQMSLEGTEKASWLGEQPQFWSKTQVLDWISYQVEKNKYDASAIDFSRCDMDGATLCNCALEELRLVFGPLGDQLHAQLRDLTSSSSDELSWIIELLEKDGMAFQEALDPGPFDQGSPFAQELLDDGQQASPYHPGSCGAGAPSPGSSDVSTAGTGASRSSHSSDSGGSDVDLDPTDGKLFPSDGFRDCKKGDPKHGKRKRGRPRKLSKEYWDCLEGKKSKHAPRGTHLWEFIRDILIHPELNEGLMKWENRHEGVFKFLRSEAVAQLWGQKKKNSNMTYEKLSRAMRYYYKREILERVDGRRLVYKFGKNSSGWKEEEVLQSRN
Procedure, shortened: as §1

ETV1 = ETV1 (Homo sapiens, UniProt P50549 1-477); settings: protein: recombinant; tags: N-terminal GST; dsDNA, one strand shown
ETV1, sequence (P50549 whole entry): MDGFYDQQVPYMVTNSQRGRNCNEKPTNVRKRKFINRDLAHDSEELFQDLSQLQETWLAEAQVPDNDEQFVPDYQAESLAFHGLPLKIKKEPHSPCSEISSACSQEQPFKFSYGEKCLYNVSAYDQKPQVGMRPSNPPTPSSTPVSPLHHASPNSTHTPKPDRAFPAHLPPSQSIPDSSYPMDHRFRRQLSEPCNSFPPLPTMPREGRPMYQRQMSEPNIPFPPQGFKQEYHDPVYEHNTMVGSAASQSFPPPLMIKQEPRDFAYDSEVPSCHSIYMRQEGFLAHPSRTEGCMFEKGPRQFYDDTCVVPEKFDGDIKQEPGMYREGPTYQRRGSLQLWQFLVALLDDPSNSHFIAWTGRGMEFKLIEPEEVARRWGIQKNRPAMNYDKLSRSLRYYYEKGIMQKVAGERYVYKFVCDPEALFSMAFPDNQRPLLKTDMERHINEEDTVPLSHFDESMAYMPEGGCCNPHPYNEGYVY
Procedure, shortened: as §1

ERF = biological target: T6, ERF (Homo sapiens, UniProt P50548 1-548); settings: protein: recombinant; tags: N-terminal GST; dsDNA, one strand shown
T6 sequence: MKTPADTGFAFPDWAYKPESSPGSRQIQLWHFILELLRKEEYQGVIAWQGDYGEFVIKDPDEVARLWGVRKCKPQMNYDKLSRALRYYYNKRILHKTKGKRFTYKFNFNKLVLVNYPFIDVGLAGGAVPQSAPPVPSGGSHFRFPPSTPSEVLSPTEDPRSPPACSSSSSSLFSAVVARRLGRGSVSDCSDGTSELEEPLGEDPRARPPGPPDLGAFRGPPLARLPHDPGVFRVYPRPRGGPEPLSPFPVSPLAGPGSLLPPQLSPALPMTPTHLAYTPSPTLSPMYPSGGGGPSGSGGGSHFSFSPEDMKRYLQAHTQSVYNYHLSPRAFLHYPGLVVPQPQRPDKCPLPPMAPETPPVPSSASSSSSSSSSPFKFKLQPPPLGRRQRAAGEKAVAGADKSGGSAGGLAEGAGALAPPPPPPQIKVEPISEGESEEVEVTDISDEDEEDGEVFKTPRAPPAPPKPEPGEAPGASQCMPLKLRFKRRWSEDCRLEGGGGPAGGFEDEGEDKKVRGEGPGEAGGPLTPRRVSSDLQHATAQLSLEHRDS
Procedure, shortened: as §1

ETV3L = biological target: T7, ETV3L (Homo sapiens, UniProt Q6ZN32 1-361); settings: protein: recombinant; tags: N-terminal GST; dsDNA, one strand shown
T7 sequence: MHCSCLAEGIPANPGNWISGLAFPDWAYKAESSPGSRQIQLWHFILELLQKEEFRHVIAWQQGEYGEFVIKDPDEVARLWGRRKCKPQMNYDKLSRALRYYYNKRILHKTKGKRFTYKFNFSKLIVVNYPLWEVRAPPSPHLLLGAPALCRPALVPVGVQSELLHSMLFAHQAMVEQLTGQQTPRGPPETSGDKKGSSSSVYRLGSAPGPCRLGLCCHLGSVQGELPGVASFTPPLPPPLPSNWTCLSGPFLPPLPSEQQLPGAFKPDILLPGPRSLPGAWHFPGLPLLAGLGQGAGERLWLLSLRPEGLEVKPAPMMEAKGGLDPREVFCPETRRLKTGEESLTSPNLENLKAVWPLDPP
Procedure, shortened: as §1

ETS2 = biological target: T8, ETS2 (Homo sapiens, UniProt P15036 1-469); settings: protein: recombinant; tags: N-terminal GST; dsDNA, one strand shown
T8 sequence: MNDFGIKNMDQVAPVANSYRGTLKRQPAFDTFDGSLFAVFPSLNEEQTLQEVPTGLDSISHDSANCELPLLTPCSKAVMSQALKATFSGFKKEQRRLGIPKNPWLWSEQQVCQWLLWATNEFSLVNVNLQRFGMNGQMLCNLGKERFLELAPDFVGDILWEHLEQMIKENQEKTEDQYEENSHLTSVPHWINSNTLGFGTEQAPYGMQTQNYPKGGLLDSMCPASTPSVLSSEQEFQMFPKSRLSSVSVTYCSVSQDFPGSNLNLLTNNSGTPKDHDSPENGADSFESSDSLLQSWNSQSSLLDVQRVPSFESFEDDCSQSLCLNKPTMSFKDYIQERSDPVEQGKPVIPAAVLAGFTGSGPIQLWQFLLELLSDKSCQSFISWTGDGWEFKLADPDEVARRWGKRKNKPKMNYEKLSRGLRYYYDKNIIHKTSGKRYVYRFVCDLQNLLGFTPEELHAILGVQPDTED
Procedure, shortened: as §1

SPDEF = biological target: T9, SPDEF (Homo sapiens, UniProt O95238 1-335); settings: protein: recombinant; tags: N-terminal GST; dsDNA, one strand shown
T9 sequence: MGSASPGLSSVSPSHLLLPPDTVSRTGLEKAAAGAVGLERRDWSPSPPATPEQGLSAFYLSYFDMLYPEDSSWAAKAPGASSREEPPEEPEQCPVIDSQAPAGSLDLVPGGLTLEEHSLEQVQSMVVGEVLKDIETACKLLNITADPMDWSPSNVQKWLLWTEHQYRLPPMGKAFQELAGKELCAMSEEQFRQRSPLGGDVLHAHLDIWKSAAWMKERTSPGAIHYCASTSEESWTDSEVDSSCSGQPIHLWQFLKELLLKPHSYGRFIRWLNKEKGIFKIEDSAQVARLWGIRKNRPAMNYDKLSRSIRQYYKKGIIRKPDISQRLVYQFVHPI
Procedure, shortened: as §1

ETV7 = biological target: T10, ETV7 (Homo sapiens, UniProt Q9Y603 1-341); settings: protein: recombinant; tags: N-terminal GST; dsDNA, one strand shown
T10 sequence: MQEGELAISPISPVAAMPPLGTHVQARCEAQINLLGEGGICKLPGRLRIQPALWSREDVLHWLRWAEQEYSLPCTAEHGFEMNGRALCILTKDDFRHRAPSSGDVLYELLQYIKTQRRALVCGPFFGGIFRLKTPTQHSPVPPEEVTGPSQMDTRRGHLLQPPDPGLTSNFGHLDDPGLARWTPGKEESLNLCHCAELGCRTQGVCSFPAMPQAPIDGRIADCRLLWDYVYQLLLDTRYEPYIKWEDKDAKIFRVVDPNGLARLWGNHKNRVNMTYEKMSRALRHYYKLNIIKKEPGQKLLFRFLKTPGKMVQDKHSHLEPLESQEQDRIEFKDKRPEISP
Procedure, shortened: as §1

ELF5 = biological target: T11, ELF5 (Homo sapiens, UniProt Q9UKW6-2 1-255); settings: protein: recombinant; tags: N-terminal GST; dsDNA, one strand shown
T11 sequence: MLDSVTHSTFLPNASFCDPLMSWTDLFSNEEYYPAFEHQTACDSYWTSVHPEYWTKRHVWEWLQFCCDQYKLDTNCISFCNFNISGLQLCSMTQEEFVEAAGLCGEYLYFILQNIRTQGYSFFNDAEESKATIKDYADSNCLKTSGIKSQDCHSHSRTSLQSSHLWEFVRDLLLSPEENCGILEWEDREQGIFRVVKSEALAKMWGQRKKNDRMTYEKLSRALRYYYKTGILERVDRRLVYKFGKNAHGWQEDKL
Procedure, shortened: as §1

ETV3 = biological target: T12, ETV3 (Homo sapiens, UniProt P41162-2 1-143); settings: protein: recombinant; tags: N-terminal GST; dsDNA, one strand shown
T12 sequence: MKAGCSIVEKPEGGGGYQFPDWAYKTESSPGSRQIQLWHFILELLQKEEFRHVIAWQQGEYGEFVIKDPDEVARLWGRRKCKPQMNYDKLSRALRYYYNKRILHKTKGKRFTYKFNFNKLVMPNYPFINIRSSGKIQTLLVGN
Procedure, shortened: as §1

ETV6 = ETV6 (Homo sapiens, UniProt P41212 1-452); settings: protein: recombinant; tags: N-terminal GST; dsDNA, one strand shown
ETV6, sequence (P41212 whole entry): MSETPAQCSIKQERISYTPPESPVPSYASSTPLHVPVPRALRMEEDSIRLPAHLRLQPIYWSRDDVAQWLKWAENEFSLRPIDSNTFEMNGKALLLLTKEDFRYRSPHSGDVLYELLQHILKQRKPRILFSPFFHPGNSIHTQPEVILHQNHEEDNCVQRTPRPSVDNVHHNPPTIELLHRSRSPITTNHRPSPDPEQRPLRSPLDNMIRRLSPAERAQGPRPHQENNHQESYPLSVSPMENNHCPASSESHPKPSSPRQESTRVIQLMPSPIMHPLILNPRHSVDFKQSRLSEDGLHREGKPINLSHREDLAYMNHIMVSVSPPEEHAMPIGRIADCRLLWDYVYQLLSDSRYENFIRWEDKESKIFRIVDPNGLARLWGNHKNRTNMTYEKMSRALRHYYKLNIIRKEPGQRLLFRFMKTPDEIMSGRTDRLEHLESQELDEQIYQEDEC
Procedure, shortened: as §1

## ATGCAC
FEV
  binding signal: 1.37 fold enrichment (6-mer frequency, TF over GST control)
ETV5
  binding signal: 1.28 fold enrichment (6-mer frequency, TF over GST control)
HSF1
  binding signal: 1.03 fold enrichment (6-mer frequency, TF over GST control)
SPIC
  binding signal: 1.19 fold enrichment (6-mer frequency, TF over GST control)
ELF4
  binding signal: 1.3 fold enrichment (6-mer frequency, TF over GST control)
ELK4
  binding signal: 1.36 fold enrichment (6-mer frequency, TF over GST control)
ETV2
  binding signal: 1.3 fold enrichment (6-mer frequency, TF over GST control)
ELF3
  binding signal: 1.36 fold enrichment (6-mer frequency, TF over GST control)
ETV1
  binding signal: 1.19 fold enrichment (6-mer frequency, TF over GST control)
ERF
  binding signal: 1.25 fold enrichment (6-mer frequency, TF over GST control)
ETV3L
  binding signal: 1.28 fold enrichment (6-mer frequency, TF over GST control)
ETS2
  binding signal: 1.29 fold enrichment (6-mer frequency, TF over GST control)
SPDEF
  binding signal: 1.5 fold enrichment (6-mer frequency, TF over GST control)
ETV7
  binding signal: 1.3 fold enrichment (6-mer frequency, TF over GST control)
ELF5
  binding signal: 1.19 fold enrichment (6-mer frequency, TF over GST control)
ETV3
  binding signal: 1.31 fold enrichment (6-mer frequency, TF over GST control)
ETV6
  binding signal: 1.29 fold enrichment (6-mer frequency, TF over GST control)
